{"source": "the supplement of paper PMC6555819", "data": [{"tested_on": "VDR:RXRa (NR concentration 270 nM, RXRa partner concentration 90 nM)", "experiment": "PBM binding z-score (relative to random genomic background probes); higher = stronger binding; sequences stand for … in GC…GCGATTGACAGCGTAGAATGAAGG", "method": "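Protein-binding microarray (Agilent 4x180K custom design, double-stranded 60-nt probes: 5' GC cap, 34-nt variable region, 24-nt constant primer region; full probe sequence given). Purified or IVT nuclear receptor:RXRα heterodimers (3:1 NR:RXRα, mostly 270:90 nM) or homodimers were incubated for 1 h in PBS with 2% milk and no ligand, then detected with Alexa488 antibodies. Fluorescence from o1-orientation probes (~5 replicates averaged) was converted to z-scores against 500 random hg19 background probes. Variable regions are seed direct-repeat (DR0–DR5) sites, all their single-nucleotide variants and half-site ablations.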", "values": [{"sequence": "CCTCGGAGGACAACAGGAGGTCATAGCTGCCAGA", "PBM binding z-score": 3.57}, {"sequence": "TGTCAAAGGTCAAAGGTAACGTAAGTATCCACAC", "PBM binding z-score": 6.2}, {"sequence": "CCTACTGGGCCACGAAAGGCCATTGATTCAGTGA", "PBM binding z-score": -0.147}, {"sequence": "CGTCCAAGGTCACAGAGGTCAGTGAATGCCGAGT", "PBM binding z-score": 7.74}, {"sequence": "TAGCCTAAGTCATGCGGGCCAGTATAGTGTCGGC", "PBM binding z-score": -0.392}, {"sequence": "ATCGAAAGGTCGACGCGGTGAGTATACACCGTTT", "PBM binding z-score": 3.04}, {"sequence": "ACTCGGAGGACAAAGGTCAGGGCTACGCCAGTGA", "PBM binding z-score": 3.43}, {"sequence": "AGTCAAAGTTTATCTAGGTAACGTAAGATATGCT", "PBM binding z-score": 0.584}, {"sequence": "TCTAGTTGGTCAAAGGTCACGCACTCGAAATGCG", "PBM binding z-score": 6.05}, {"sequence": "CCTTAAGGGTCACGAGGTTATAGCACGACGAGCG", "PBM binding z-score": 6.02}, {"sequence": "CAAACTAGGTCAAAAGGTCAAAGTCCGCTTCCCG", "PBM binding z-score": 6.32}, {"sequence": "AGTCAAACTTCAGGACGAGGTAACGTAAAGCACG", "PBM binding z-score": -0.131}, {"sequence": "AATACAGGGTCATCGTAGGTCAGAGTACGCACAG", "PBM binding z-score": 6.2}, {"sequence": "TAGCCTAGGTCATTCAGGGGCCACTATAGAAAGC", "PBM binding z-score": 3.95}, {"sequence": "CGTCAAAGTCCAAGGTAACGTAACAGAAAGCAGC", "PBM binding z-score": -0.137}, {"sequence": "CCTAGCAGGCCAATCTAGGTCACTCAAGGCTTGA", "PBM binding z-score": 0.635}, {"sequence": "CGTCAAAGTTCAACTAAGGTTACGTAAAGCACGC", "PBM binding z-score": 6.11}, {"sequence": "CGTCCAAGGTCGAAGGTCAGTGAAGAGATGACGG", "PBM binding z-score": 3.23}, {"sequence": "ATCGAAAGGTCATGAGGTGAGTATACAGAAAGGC", "PBM binding z-score": 5.78}, {"sequence": "AAAACAGGGTCATCGTAGGCCAGAGTACGCACAG", "PBM binding z-score": 5.38}, {"sequence": "CGTCCAAGGTCAAGGTCAATGAAAGAGACTCGAA", "PBM binding z-score": 5.07}, {"sequence": "CGTCCAAGGTTAAGGTCAGTGAAAGAGACTCGAA", "PBM binding z-score": 2.5}, {"sequence": "GATACGGGGTCAAGGCCAGAGTACGCGTATTGAT", "PBM binding z-score": 6.27}, {"sequence": "TCTCGGAGGAAACGAAAGGTCAGAGCTCGACATC", "PBM binding z-score": 2.44}, {"sequence": "CGTCAAAGGTCAATGCTAGGTCAGTGAAAGCATT", "PBM binding z-score": 6.01}, {"sequence": "ATATGTAGGTTAAGCGTCATTCAGGTTGGTTCGC", "PBM binding z-score": 0.888}, {"sequence": "AATAAAGGGTCATCGTAGGCCAGAGTACGCACAG", "PBM binding z-score": 5.33}, {"sequence": "CAAACCAGGTCAAGAGGTCAAAGTCCGCTTCCCG", "PBM binding z-score": 6.45}, {"sequence": "CGAACTAGGTCGAGGACAGTGAATCTCCGCACGC", "PBM binding z-score": 0.0505}, {"sequence": "CGTCAAACTTCAACTAAGGTAACGTAAAGCACGC", "PBM binding z-score": 0.382}, {"sequence": "CGAACTAGGTCACCCAGGACAGTGAATACATTGA", "PBM binding z-score": 4.43}, {"sequence": "TAGCCTAGTTCATTCAGGGGCCAGTATAGAAAGC", "PBM binding z-score": 2}, {"sequence": "AGTCAAAGTTCAGGACGAGGTAACGTTAAGCACG", "PBM binding z-score": 2.97}, {"sequence": "TCTGCTAGGTCATCGATGGTCAGCTAATCTGCTA", "PBM binding z-score": 2.16}, {"sequence": "TATACAGGGTCAAAGGCCAAAGTACGAATGTCGA", "PBM binding z-score": 5.31}, {"sequence": "CCTTACGGGTCACTCCAGGTTATATCATCGGAGT", "PBM binding z-score": 4.52}, {"sequence": "CCTTACGGGTTACTCCAGGTTATAGCATCGGAGT", "PBM binding z-score": 1.39}, {"sequence": "TAGCCTAGGTCATGCGGGACAGTATAGTGTCGGC", "PBM binding z-score": 3.48}, {"sequence": "TTACCAAGGTCAAAGGTCGTTGATGCACGCCTTG", "PBM binding z-score": 6.42}, {"sequence": "CGTCCGAGGTCATAGGAGGTCAGTGAAGACAGAT", "PBM binding z-score": 7.1}]}]}
